Inhibition data for 40 compounds are collected here from PubChem BioAssay.

Values without a mark were called inactive. How the calls were made is not given here.

The inhibition is the drop in the measured response relative to a control, in per cent.

The target in this assay is Pantothenate synthetase (Mycobacterium tuberculosis (strain ATCC 25618 / H37Rv)) (UniProt P9WIL5). The assay is described as follows: Coupled enzyme confirmation of inhibitors against recombinant Mtb PanC (AID 375).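 Further: 0% = full reaction with vehicle and 100% = no enzyme background.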 Conditions: coupled enzyme assay; at 10 µM, stronger effect = higher value.
Chain of Pantothenate synthetase (Mycobacterium tuberculosis (strain ATCC 25618 / H37Rv)) (P9WIL5 whole entry, looked up): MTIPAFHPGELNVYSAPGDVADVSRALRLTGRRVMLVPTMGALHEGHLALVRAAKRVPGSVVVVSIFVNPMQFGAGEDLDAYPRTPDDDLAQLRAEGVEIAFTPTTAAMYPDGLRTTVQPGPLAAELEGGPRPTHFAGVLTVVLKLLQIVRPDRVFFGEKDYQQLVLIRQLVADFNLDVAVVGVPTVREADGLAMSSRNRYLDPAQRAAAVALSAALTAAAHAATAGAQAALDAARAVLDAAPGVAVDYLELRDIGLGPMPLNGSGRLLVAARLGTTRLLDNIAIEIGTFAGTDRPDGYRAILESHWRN
In the case of `Cc1cccc(Nc2nc(N)nc(CN3CCC(C(N)=O)CC3)n2)c1C`, the inhibition was 0%.

Turning to `Cc1c(NC(=O)c2ccc(COc3ccc4ccccc4c3)o2)c(=O)n(-c2ccccc2)n1C`, the inhibition was 0%.

In the case of `O=C(O)CCC(=O)c1c[nH]c2ccccc12`, the inhibition was 3%.

With `O=C(Nc1ccccc1)c1ccc(NCC2CCCO2)c(S(=O)(=O)N2CCOCC2)c1` (stereo not given), the inhibition was 0%.

`CCOC(=O)N1CCN(c2ncnc3c2[nH]c2ccc(OC)cc23)CC1`: the inhibition was 0%.

In the case of `CC(C)N=c1cc2n(-c3ccc(Cl)cc3)c3ccccc3nc-2cc1Nc1ccc(Cl)cc1`, the inhibition is 0%.

Turning to `c1ccc(-c2nn3c(Cn4nnc5ccccc54)nnc3s2)nc1`, the inhibition was 0%.

`CCC(C(=O)NC(C)CCc1ccco1)n1nc(C)n2c(cc3occc32)c1=O` (stereo not given): the inhibition is 0%.

For `CCC1c2ccc(C)n2CCN1C(=O)Nc1ccccc1OC` (stereo not given), the inhibition is 9%.

As to `CCOC(=O)[C@H](CCc1ccccc1)N[C@@H](C)C(=O)N1CCC[C@H]1C(=O)O`, the inhibition was 0%.

Turning to `CC1(C)NC(=O)N(CC(O)CN(Cc2ccccc2)Cc2ccccc2)C1=O` (stereo not given), the inhibition is 0%.

As for `Cc1cc(NC(c2cccnc2)c2c(C)[nH]c3ccccc23)no1` (stereo not given), the inhibition was 0%.

`CCSC1(SCC)N=C(N)C2(C#N)C(c3ccccc3)NC(C)=C(C)C12C#N` (stereo not given): the inhibition is 0%.

`COCCNC(=O)C(c1ccc(C)o1)N(Cc1ccc(OC)cc1)C(=O)Cn1nnc2ccccc21` (stereo not given): the inhibition is 1%.

Take `CC(C)(C)c1ccc(C(=O)Nc2cnccn2)cc1`: the inhibition was 2%.

In the case of `COC(=O)c1ccc(CSc2nc(-c3ccc(OC)cc3)nc3c2c(=O)n(C)c(=O)n3C)o1`, the inhibition is 10%.

Take `CCOC(=O)C1CCN(C(=O)C2(NC(=O)Nc3ccccc3Cl)CCCCC2)CC1`: the inhibition is 0%.

As for `COc1ccc(C)cc1NCc1cccc(OC)c1OC`, the inhibition was 0%.

Take `Fc1cccc(-c2cc3nc4c(c(N5CCN(c6cnccn6)CC5)n3n2)CCCC4)c1`: the inhibition was 0%.

As for `Cc1oncc1C(=O)Nc1ccc(C(F)(F)F)cc1`, the inhibition was 8%.

As to `CCOC(=O)N(C)c1ccc(C(O)(C(F)(F)F)C(F)(F)F)cc1`, the inhibition was 0%.

Consider `COc1ccc(CNc2nc(NCc3ccc(OC)cc3)n(S(C)(=O)=O)n2)cc1`, for which the inhibition is 0%.

Regarding `O=S(=O)(c1ccc(OCC(O)CN2CCc3ccccc3C2)cc1)N1CCOCC1` (stereo not given), the inhibition was 9%.

With `Cc1c(OCC(F)(F)F)ccnc1CS(=O)c1nc2ccccc2[nH]1` (stereo not given), the inhibition was 6%.

On to `COc1ccc(-c2nsc(SCC(=O)Nc3cc(C)on3)n2)cc1`, for which the inhibition is 0%.

`CC(=O)c1cc(C#N)c(SCC(=O)OC(C)C)nc1C`: the inhibition is 4%.

Consider `CC1Cc2ccccc2N1S(=O)(=O)c1ccc2c(c1)n(C)c(=O)c(=O)n2C` (stereo not given), for which the inhibition is 0%.

For `Cc1cc(C)n2nc(SCC(=O)N(C)c3ccccc3)nc2n1`, the inhibition is 1%.

On to `COc1cccc(-c2cc(C(F)(F)F)n3nc(N)nc3n2)c1`, for which the inhibition is 2%.

`Cc1ccc(-n2ncc3c(=O)[nH]c(SC(C)C)nc32)cc1`: the inhibition is 0%.

For the compound `Cc1ccc(-c2[nH]nc3c2C(c2ccoc2)C(C#N)=C(N)O3)cc1C` (stereo not given), the inhibition is 0%.

For `COC(=O)C1=C(C)N(c2ccc(C(=O)OC)cc2)C(=O)C1`, the inhibition is 0%.

In the case of `COc1cccc(OCCn2ccnc2)c1`, the inhibition is 4%.

With `Cn1c(=O)c2c(nc(SCCCC#N)n2Cc2ccccc2F)n(C)c1=O`, the inhibition is 0%.

In the case of `COc1ccc(C(=O)CN2C3=NCCCN3c3ccccc32)cc1OC`, the inhibition was 0%.

As for `N#Cc1nc(-c2ccc(Cl)cc2)oc1NCCc1ccccn1`, the inhibition is 0%.

For the compound `COc1cccc(CN2CCN(C(=O)CC(C)C)CC2)c1`, the inhibition was 6%.

As to `COc1ccc(CCNC(=O)C2(C)CCC(=O)N2Cc2ccc3c(c2)OCO3)cc1OC` (stereo not given), the inhibition is 1%.

Regarding `Cc1ccc(C)c2[nH]c(=O)c(CCNC(=O)CC(C)(C)C)cc12`, the inhibition was 4%.

As to `O=C(CSc1nc2ncccc2[nH]1)Nc1ccc2c(c1)OCCO2`, the inhibition is 0%.
